# Reference: PubChem BioAssay (EPA / NIEHS)
# Inconclusive results are not listed. Calls of active or inactive are those of the source. The calls were made as follows: active = hit-call score of the fitted dose curve at least 0.9, where 1 is the maximum; inconclusive = response in the unintended direction; inactive = score below 0.9.
# Target: human Thyroid Receptor alpha (THRa1), THRA (gene 7067) (UniProt P10827)
# Experiment: ATG_THRa1_TRANS: Attagene TRANS-FACTORIAL HepG2 Assay for human Thyroid Receptor alpha (THRa1) (AID 2283014)
# Procedure, shortened: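 Reporter transcript induction, read by capillary electrophoresis of 6-FAM-labelled RT-PCR products, reflects activity of a transfected THRa1-Gal4 fusion in HepG2 liver cells. Cells were dosed for 24 h; activity was fitted in the positive direction against DMSO.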
# Sequence of human Thyroid Receptor alpha (THRa1), THRA (gene 7067) (P10827 whole entry, looked up): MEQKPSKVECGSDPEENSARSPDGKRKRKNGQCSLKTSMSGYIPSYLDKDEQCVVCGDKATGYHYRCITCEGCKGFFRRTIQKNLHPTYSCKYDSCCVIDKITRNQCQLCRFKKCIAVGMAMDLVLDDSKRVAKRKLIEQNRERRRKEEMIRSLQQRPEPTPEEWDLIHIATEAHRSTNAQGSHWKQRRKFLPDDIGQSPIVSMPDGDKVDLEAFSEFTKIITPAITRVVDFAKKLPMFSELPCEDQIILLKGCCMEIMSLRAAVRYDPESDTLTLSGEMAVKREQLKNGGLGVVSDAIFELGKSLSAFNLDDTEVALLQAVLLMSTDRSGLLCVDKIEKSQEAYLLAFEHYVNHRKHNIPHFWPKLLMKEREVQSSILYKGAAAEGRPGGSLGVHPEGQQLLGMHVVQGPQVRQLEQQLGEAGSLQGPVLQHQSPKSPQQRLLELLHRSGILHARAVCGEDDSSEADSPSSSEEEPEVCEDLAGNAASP
SMILES,outcome,AC50
Nc1cc(N)cc(C(=O)O)c1,inactive,–
CCCCN,inactive,–
C=C(C)C(=O)NCCCN(C)C,inactive,–
O=[N+]([O-])c1ccc(C=Cc2ccc([N+](=O)[O-])cc2S(=O)(=O)O)c(S(=O)(=O)O)c1,inactive,–
Cc1ccc(C(=O)O)o1,inactive,–
CCCCCCCCCOC(C)=O,inactive,–
NC(N)=NC(=O)c1nc(Cl)c(N)nc1N,inactive,–
OCCCCCO,inactive,–
CC(=O)OCCOC(C)=O,inactive,–
O=C(O)c1ccc(C(=O)O)cc1,inactive,–
CC(=O)[O][Al][O]C(C)=O,inactive,–
C=C(C)C(=O)OCc1ccccc1,inactive,–
CC[C@]12CCCN3CCc4c(n(c5ccccc45)[C@@](O)(C(=O)OC)C1)[C@@H]32,–,28.5 µM (active)
CN(C)CCCN,inactive,–
CC(C)(CO)[N+](=O)[O-],inactive,–
NCCOCCO,inactive,–
O=C1C(c2[nH]c3ccc(S(=O)(=O)O)cc3c2O)=Nc2ccc(S(=O)(=O)O)cc21,inactive,–
CNCCO,inactive,–
CC(C)C1CCC(O)CC1 (stereo unspecified),inactive,–
Nc1ccc(F)c([N+](=O)[O-])c1,inactive,–
CC1(C)[C@H](C(=O)OCc2cccc(Oc3ccccc3)c2)[C@@H]1C=C(Cl)Cl,inactive,–
